Consider 30 compounds from PubChem BioAssay (EPA / NIEHS).

The target in assay [1] is Cellular tumor antigen p53 (Homo sapiens) (UniProt P04637). Description: TOX21_p53_BLA_p4_ratio: Tox21 HCT-116 p53 Agonism Beta-lactamase Assay, Ratio, Phase 4 (AID 2283601). Summed up: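 Signal is the blue/green (460nm/530nm) ratio of cleaved versus uncleaved CCF4-AM substrate, read after 2 h substrate loading. Cells were HCT116 carrying the p53-responsive beta-lactamase reporter, dosed 16 h at 37C, 5% CO2; CellTiter-Glo measured in parallel.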

The nature of assay [2]: Tanguay_ZF_120hpf_MORT_legacy: (Legacy) Oregon State University Tanguay Lab 120 Hour Post-fertilization zebrafish Assay for Mortality (AID 2283633). In a few lines: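 Dechorionated Tropical 5D wild-type zebrafish embryos, one per well from 6 hpf, were statically exposed at 28C in the dark until 120 hpf (0.64% DMSO final). Mortality was scored as present/absent by brightfield microscopy, fitted positively versus DMSO.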

The nature of assay [3]: Tanguay_ZF_120hpf_YSE_legacy: (Legacy) Oregon State University Tanguay Lab 120 Hour Post-fertilization zebrafish Assay for Yolk Sac Edema (AID 2283634).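 As to AC50: actives raise the incidence of yolk sac edema above the DMSO baseline.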 In a few lines:
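Tropical 5D wild-type embryos, dechorionated with pronase at 4 hpf, were exposed singly from 6 hpf to 120 hpf under static, sealed, dark conditions at 28C with 0.64% DMSO final. Yolk sac edema was scored present/absent by brightfield microscopy.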

Assay [4] can be described thus: Tanguay_ZF_120hpf_AXIS_legacy: (Legacy) Oregon State University Tanguay Lab 120 Hour Post-fertilization zebrafish Assay for Body Axis Malformation (AID 2283635).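 As to AC50: potency for an increased fraction of larvae scored with body axis malformation.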 Summed up:
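Tropical 5D wild-type zebrafish embryos, dechorionated with pronase at 4 hpf, were placed singly in wells at 6 hpf and exposed statically to test chemical (0.64% DMSO final) at 28C until 120 hpf, then scored by brightfield for body axis defects.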

Assay [5] can be described thus: Tanguay_ZF_120hpf_EYE_legacy: (Legacy) Oregon State University Tanguay Lab 120 Hour Post-fertilization zebrafish Assay for Eye Malformation (AID 2283636). In a few lines: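 Read-out is binary presence or absence of eye malformation, scored by brightfield microscopy at 120 hpf. Single larvae were exposed from 6 hpf in embryo medium containing 0.64% DMSO, with DMSO as baseline.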

The nature of assay [6]: Tanguay_ZF_120hpf_SNOU_legacy: (Legacy) Oregon State University Tanguay Lab 120 Hour Post-fertilization zebrafish Assay for Snout Malformation (AID 2283637). In a few lines:
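Snout malformation read as a yes/no call on brightfield images of 120 hpf larvae (Tropical 5D strain). Static exposure began at 6 hpf on dechorionated embryos in 0.64% DMSO, with gain of signal analysed versus DMSO controls.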

Assay [7] in a line: Tanguay_ZF_120hpf_JAW_legacy: (Legacy) Oregon State University Tanguay Lab 120 Hour Post-fertilization zebrafish Assay for Jaw Malformation (AID 2283638).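 As to AC50: active means more embryos with jaw malformation than DMSO controls.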 Summed up: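 Tropical 5D wild-type embryos, dechorionated with pronase at 4 hpf, were placed singly per well at 6 hpf and statically exposed at 28C until 120 hpf (0.64% DMSO final). Jaw malformation scored as present/absent by brightfield microscopy at 120 hpf, analyzed relative to DMSO.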

Assay [8] in a line: Tanguay_ZF_120hpf_OTIC_legacy: (Legacy) Oregon State University Tanguay Lab 120 Hour Post-fertilization zebrafish Assay for Otic Vesicle Malformation (AID 2283639). In a few lines: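 Tropical 5D wild-type zebrafish embryos were exposed statically in sealed, foil-covered plates at 28C until 120 hpf, with 0.64% (vol/vol) DMSO final. Otic vesicle malformation was scored present/absent by brightfield microscopy, with DMSO as baseline.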

A short description of assay [9]: Tanguay_ZF_120hpf_PE_legacy: (Legacy) Oregon State University Tanguay Lab 120 Hour Post-fertilization zebrafish Assay for Pericardial Edema (AID 2283640).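 As to AC50: potency for increased incidence of pericardial edema versus DMSO baseline.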 In a few lines: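 Tropical 5D wild-type zebrafish embryos were exposed statically to 120 hpf at 28C, sealed and foil-covered, in 0.64% DMSO final. Pericardial edema was scored present/absent by brightfield microscopy; dead embryos were not scored.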

Assay [10] in a line: Tanguay_ZF_120hpf_BRAI_legacy: (Legacy) Oregon State University Tanguay Lab 120 Hour Post-fertilization zebrafish Assay for Brain Malformation (AID 2283641). Summed up: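 Tropical 5D wild-type zebrafish embryos were exposed statically in sealed, foil-covered plates at 28C until 120 hpf, with 0.64% (vol/vol) final DMSO. Brain malformation was scored present/absent by brightfield microscopy, relative to DMSO baseline.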

Assay [11] in a line: Tanguay_ZF_120hpf_SOMI_legacy: (Legacy) Oregon State University Tanguay Lab 120 Hour Post-fertilization zebrafish Assay for Somite Malformation (AID 2283647). Summed up:
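Tropical 5D wild-type zebrafish embryos, dechorionated with pronase at 4 hpf, were placed singly at 6 hpf and statically exposed until 120 hpf at 28C in 0.64% DMSO. Somite malformation was scored present/absent by brightfield microscopy versus DMSO.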

Assay [12] is described as follows: Tanguay_ZF_120hpf_PFIN_legacy: (Legacy) Oregon State University Tanguay Lab 120 Hour Post-fertilization zebrafish Assay for Pectoral Fin Malformation (AID 2283648).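 Also: each larva judged yes or no for fin defect by brightfield with dead larvae skipped.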 Summed up: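 5D WT zebrafish; pronase dechorionation 4 hpf; 1 embryo/well at 6 hpf; static exposure to 120 hpf, 28C, sealed, foil-covered; final DMSO 0.64% v/v; 5 uM trimethyltin chloride positive control; fin defect scored yes/no.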

The nature of assay [13]: Tanguay_ZF_120hpf_PIG_legacy: (Legacy) Oregon State University Tanguay Lab 120 Hour Post-fertilization zebrafish Assay for Pigmentation Malformation (AID 2283650). In a few lines:
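Pronase dechorionation at 4 hpf; embryos plated at 6 hpf, one per well; static exposure, sealed and foil-covered, 28C, to 120 hpf; pigmentation read by brightfield, binary; DMSO 0.64% baseline, 5uM trimethyltin chloride positive control.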

The nature of assay [14]: Tanguay_ZF_120hpf_SWIM_legacy: (Legacy) Oregon State University Tanguay Lab 120 Hour Post-fertilization zebrafish Assay for Swim Bladder Malformation (AID 2283654).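 Also: swim bladder malformation in each larva scored yes or no under brightfield.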 In a few lines:
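Embryos lacking chorions were exposed individually and statically to test chemical from 6 to 120 hpf at 28C, with 0.64% DMSO as vehicle. At 120 hpf, swim bladder malformation was recorded as present or absent by brightfield microscopy.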

The nature of assay [15]: Tanguay_ZF_120hpf_TRUN_legacy: (Legacy) Oregon State University Tanguay Lab 120 Hour Post-fertilization zebrafish Assay for Truncated Body (AID 2283655). In a few lines:
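Tropical 5D wild-type embryos, dechorionated with pronase at 4 hpf, were placed singly in wells at 6 hpf and statically exposed at 28C until 120 hpf, final DMSO 0.64%. Truncated body was scored present/absent by brightfield microscopy.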

Assay [16] has as its system Thyroperoxidase (TPO), gene 54314. The assay is described as follows: CCTE_Simmons_AUR_rTPO: CCTE's Amplex UltraRed Assay for Thyroperoxidase (TPO) Inhibition, Simmons Lab (AID 2283662).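 As to AC50: potency for loss of signal meaning inhibition of peroxidase activity.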 In a few lines: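 Rat thyroid microsomes (5 ug protein) were incubated with test compound (8 concentrations, 5 nM–87.5 uM final, 0.5% DMSO), 25 uM Amplex UltraRed and 300 uM H2O2 in 200 mM phosphate buffer for 30 min at 37C in the dark; fluorescence read at 544/590 nm.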

“And” between values parts separate entries of the source, which are not always exact repeats. Equal values may be shown once. Inconclusive results are not listed. More than one record can exist for a structure, and the calls need not agree. The source made the active and inactive calls. The calls were made as follows: active = hit-call score of the fitted dose curve at least 0.9, where 1 is the maximum; inconclusive = response in the unintended direction; inactive = score below 0.9.

Sequence of Cellular tumor antigen p53 (Homo sapiens) (P04637 whole entry, looked up): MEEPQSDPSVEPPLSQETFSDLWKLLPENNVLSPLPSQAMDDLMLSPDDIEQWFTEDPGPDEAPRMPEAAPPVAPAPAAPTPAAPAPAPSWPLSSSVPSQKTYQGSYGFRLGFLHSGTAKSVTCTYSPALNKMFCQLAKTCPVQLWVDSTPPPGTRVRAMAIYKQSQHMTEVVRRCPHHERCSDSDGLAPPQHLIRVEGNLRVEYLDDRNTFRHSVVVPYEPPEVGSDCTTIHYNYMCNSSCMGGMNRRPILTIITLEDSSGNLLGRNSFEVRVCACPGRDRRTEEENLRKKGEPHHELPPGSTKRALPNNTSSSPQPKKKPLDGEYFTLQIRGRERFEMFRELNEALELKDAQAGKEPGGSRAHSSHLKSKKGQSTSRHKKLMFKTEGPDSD

With `Cc1ccc2c(c1N)C(=O)c1ccccc1C2=O`, in [1], the result was inactive.

One may read the AC50 as the midpoint of the concentration-response curve, whichever way the signal moves. In the case of `CC(C)Nc1ccc(Nc2ccccc2)cc1`, in assay [1], the AC50 is 14.9 µM (active) and the outcome was inactive.

`Cc1c([N+](=O)[O-])cc2c(c1[N+](=O)[O-])C(C)(C)CC2(C)C`: the outcome in assay [1] was inactive.

Turning to `CCC1(c2ccccc2)C(=O)N=C(O)NC1=O` (centres undefined), the result in assay [1], in [2], in [3], in assay [4], in assay [5] and in assay [6] was inactive. The compound was called inactive in assay [7], in [8], in assay [9], in [10], in assay [11] and in [12]. The compound was classed as inactive in assay [13], in assay [14], in [15] and in assay [16].

For `NNC(N)=S`, the result in [1] was inactive.

With `C=C(C)C(=O)OCC1CO1` (centres undefined), the result in [1] was inactive.

For `c1cc2c3c(cccc3c1)CC2`, the outcome in assay [1], in assay [2], in assay [3], in assay [4], in assay [5] and in assay [6] was inactive. Further, the call in assay [7], in [8], in assay [9], in assay [10], in assay [11] and in assay [12] was inactive. Also, the result in assay [13] and in assay [14] was inactive.

As for `COP(=O)(O)OC`, the outcome in [1] was inactive.

For `Nc1ccc2ccccc2c1`, the result in assay [1], in assay [2], in [8], in assay [11], in assay [12] and in [14] was inactive. In addition, the compound was called inactive in assay [15]. In addition, the concentration at half-maximal activity (AC50) in assay [3] is 34.8 µM (active); in assay [4], 33.4 µM (active); in assay [5] it was 47.7 µM (active); in assay [6], 33.9 µM (active); in [7], 34.9 µM (active); in assay [9] it was 42 µM (active). The figures for the AC50 in assay [10], in assay [13] and in assay [16] were 202 µM (active), 46.5 µM (active) and 0.34 µM (active), respectively.

For `CCCCOCC1CO1` (centres undefined), the result in assay [1] was inactive.

On to `CCOP(=S)(OCC)SCn1nnc2ccccc2c1=O`, for which, in assay [1], the result was inactive.

`CCOP(=S)(NC(C)C)Oc1ccccc1C(=O)OC(C)C` (centres undefined): in [1], the outcome was inactive.

On to `CCOP(=S)(S)OCC`, for which, in [1], the outcome was inactive.

In the case of `O=[N+]([O-])c1ccccc1`, the outcome in [1], in assay [2], in [3], in assay [4], in [5] and in assay [6] was inactive. Moreover, the compound was classed as inactive in assay [7], in assay [8], in assay [9], in [10], in assay [11] and in assay [12]. Also, the compound was classed as inactive in assay [14] and in [15].

Take `O=c1[nH]c2ccccc2c(=O)o1`: the outcome in assay [1] was inactive.

`FC(F)(F)c1ccc(Cl)cc1`: the result in [1] was inactive.

With `CC(Cc1ccc(OCC(=O)O)cc1)NCC(O)c1csc(C(F)(F)F)n1` (centres undefined), the outcome in assay [1], in assay [2], in assay [3], in assay [4], in assay [5] and in [6] was inactive. For the same compound, the outcome in [7], in assay [8], in assay [9], in assay [10], in assay [11] and in assay [12] was inactive. Also, the compound was classed as inactive in assay [13], in assay [14] and in assay [15].

Turning to `CNC(=O)Oc1ccc(N(C)C)c(C)c1`, the result in assay [1] was inactive.

Regarding `COC(N)=O`, the result in [1] was inactive.

Take `CC1=C(C(=O)Nc2ccccc2)S(=O)(=O)CCO1`: the AC50 in assay [1] was 21 µM (active).

Turning to `O=NN1CCCC1`, the outcome in assay [1] was inactive.

Regarding `C=CC(=O)OCC(CC)(COC(=O)C=C)COC(=O)C=C`, in [1], the AC50 is 69.1 µM (active) and the result was inactive.

With `O=P(Oc1ccccc1)(Oc1ccccc1)Oc1ccccc1`, the outcome in assay [1], in assay [2], in assay [3], in assay [4], in [5] and in assay [6] was inactive. For the same compound, the compound was called inactive in [7], in assay [8], in [9], in assay [10], in [11] and in assay [12]. Besides, the compound was classed as inactive in [13], in assay [14] and in assay [15].

On to `c1ccc2c(c1)sc1ccccc12`, for which, in [1], the result was inactive.

Take `Cc1ccc(N)cc1N`: the AC50 in assay [1] is 14.7 µM (active); in assay [16], 9.92 µM (active). Besides, the outcome in [1], in assay [2], in assay [4], in assay [5], in assay [6] and in assay [8] was inactive. Besides, the compound was classed as inactive in [9], in assay [10], in assay [11], in [13], in assay [14] and in assay [15].

Consider `CCN(CC)C1CCCCC1`, for which, in assay [1], the outcome was inactive.

For `O=P(OCC(Br)CBr)(OCC(Br)CBr)OCC(Br)CBr` (centres undefined), the AC50 in assay [1] was 75.7 µM (active) and 73.6 µM (active).

For the compound `CCC(C)(C)c1ccc(O)cc1`, the outcome in assay [1] and in assay [2] was inactive. The AC50 is 51.1 µM (active) in assay [3]; 19 µM (active) in [4]; 22.3 µM (active) in [5]; 52.7 µM (active) in [6]; 14.7 µM (active) in assay [7]; 48.4 µM (active) in assay [8]. Besides, the AC50 in assay [9] is 44.5 µM (active); in assay [10] it was 48.1 µM (active); in assay [11] it was 36.6 µM (active); in [12], 22.2 µM (active); in [13], 47.4 µM (active); in assay [14] it was 47.2 µM (active). Besides, the AC50 in [15] was 31.6 µM (active); in [16] it was 4.91 µM (active).

For `CC1(C)CN=C(NN=C(/C=C/c2ccc(C(F)(F)F)cc2)/C=C/c2ccc(C(F)(F)F)cc2)NC1`, the outcome in assay [1] was inactive.

As for `CCCCC(CC)COC(=O)c1c(Br)c(Br)c(Br)c(Br)c1C(=O)OCC(CC)CCCC` (centres undefined), the result in assay [1] was inactive.
